Compound activity as filed in PubChem BioAssay.
KCNQ2 block: blocks the rat KCNQ2 potassium channel | CHO-K1 KCNQ2, FluxOR thallium flux, 20 min; hits give low values | B-score at 10 µM | 1.1% of 310,000 active;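 active = fluorescence ratio B-score at most minus 3 library SDs, with starting brightness B-score within 2 library SDs, cut at about -5.5 in these data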
Target sequence (O88943 whole entry, looked up): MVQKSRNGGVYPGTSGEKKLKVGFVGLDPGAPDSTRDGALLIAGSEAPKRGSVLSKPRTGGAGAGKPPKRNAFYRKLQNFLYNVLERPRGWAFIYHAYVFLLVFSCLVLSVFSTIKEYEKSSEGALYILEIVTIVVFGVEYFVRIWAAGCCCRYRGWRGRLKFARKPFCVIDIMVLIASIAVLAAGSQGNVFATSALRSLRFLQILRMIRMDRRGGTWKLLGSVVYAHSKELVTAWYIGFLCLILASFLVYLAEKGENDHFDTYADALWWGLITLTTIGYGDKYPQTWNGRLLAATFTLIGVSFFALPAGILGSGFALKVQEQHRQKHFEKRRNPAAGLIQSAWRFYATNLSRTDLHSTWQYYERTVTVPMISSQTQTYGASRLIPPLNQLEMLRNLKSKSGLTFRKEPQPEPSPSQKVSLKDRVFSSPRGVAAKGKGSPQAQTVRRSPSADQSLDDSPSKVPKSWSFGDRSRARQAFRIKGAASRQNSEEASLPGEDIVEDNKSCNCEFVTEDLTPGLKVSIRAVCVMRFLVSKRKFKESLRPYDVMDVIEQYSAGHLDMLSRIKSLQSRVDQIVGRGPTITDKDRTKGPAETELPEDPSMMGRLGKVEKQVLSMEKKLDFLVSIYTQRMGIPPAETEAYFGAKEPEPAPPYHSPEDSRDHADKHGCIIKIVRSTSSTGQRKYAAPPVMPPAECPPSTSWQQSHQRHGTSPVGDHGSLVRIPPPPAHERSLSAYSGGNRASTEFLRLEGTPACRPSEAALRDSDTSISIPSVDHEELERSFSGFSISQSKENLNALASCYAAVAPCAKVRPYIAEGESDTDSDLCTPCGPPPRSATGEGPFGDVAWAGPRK
KCNQ2 pot: potentiators of rat KCNQ2 potassium channel; O88943; CHO-K1 KCNQ2, FluxOR thallium flux fluorescence; hits give high values; B-score at 10 µM; 0.54% of 310,000 active; AID 2239;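 active = fluorescence ratio B-score at least 3 SD of library B-scores, with initial fluorescence B-score within 3 of them, cut at about 5.3 in these data; same plate scores as AID 2156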;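 note: B-score of peak minus minimum over baseline fluorescence ratio after K+ and Tl+ stimulus; positive B-score means potentiation of KCNQ2 with more thallium influx and brighter signal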
The depositor's hits bear a star; i = inactive; nt = no result shown. This is a sample that favours compounds with a hit; in the whole collection about 1.6% have one here.

SMILES	KCNQ2 block	KCNQ2 pot
Cc1ccc(NC(=O)CC2SC(=Nc3ccc(O)cc3)NC2=O)cc1 (centres undefined)	i	1.7
COCCOCCn1c(/C=C/c2ccccc2)nc2ccccc21	i	nt
N#Cc1ccc(CN2CCN(C(=O)Cn3nc(C(N)=O)c4ccccc4c3=O)CC2)cc1	i	nt
O=C(NCc1ccco1)c1nn2c(C(F)(F)F)cc(-c3cccs3)nc2c1Br	-6.8*	-6.8
CCOc1ccc(OCCOC(=O)CN(C)S(=O)(=O)c2ccc(NC(C)=O)cc2)cc1	i	0.55
CC(C)CC(=O)NS(=O)(=O)c1ccc(NS(C)(=O)=O)cc1	i	nt
CCCn1c(=O)c(C(=O)NCc2cccnc2)c(O)c2ccccc21	i	nt
COc1ccccc1N1CCN(S(=O)(=O)c2cc(-c3cc(C)no3)ccc2C(C)C)CC1	-6*	-6
CCOc1ccc(Cc2c(Cl)nc(SC)nc2N(C)C)cc1	-7.2*	-7.2
COc1ccc(C)cc1Nc1n[n+](-c2ccccc2)c(-c2c(Cl)cccc2Cl)s1	-6.5*	-6.5
Cc1cc(C(=O)OC(C(=O)Nc2cccc(C(F)(F)F)c2)c2ccccc2)c(C)o1 (centres undefined)	-5.8*	-5.8
COCCN(C(=S)Nc1cc(C)cc(C)c1)C(C)c1cccs1 (centres undefined)	i	8*
Cc1ccc(-c2cc(C(=O)O)c3cc(Br)ccc3n2)o1	i	1.7
C=CCOC(=O)C1=C(C)NC(SCC(=O)OCC)=C(C#N)C1c1ccc(O)c(OC)c1 (centres undefined)	-8.1*	-8.1
Cc1cc2ccccn2c1C(=S)NC(=O)c1ccccc1	i	19*
COC(=O)c1ccccc1NC(=S)N1CCN(c2ccc(OC)cc2)CC1	i	nt
Cc1c(C)c2c(OCC(=O)N3CCC(C(=O)O)CC3)cc3c(c2oc1=O)CCC(C)(C)O3	i	0.05
CC1CCN(C(=O)c2ccc(NS(=O)(=O)c3ccc4[nH]c(=O)[nH]c4c3)cc2)CC1	i	0.73
S=c1nc(-c2ccccc2)[nH]n1-c1ccccc1	i	18*
CC1Cc2ccccc2N1C(=O)CCn1c(=O)sc2ccccc21 (centres undefined)	-6*	-6
Cc1ccc(COc2cccc3c2CCN(Cc2ccc(F)cc2)C3=O)cc1	i	nt
Cc1[nH]n(-c2ccc(Cl)cc2)c(=O)c1/C=N/c1nnc(-c2ccccc2)s1	i	20*
CC(=O)C(C(C)=O)c1c(Cl)c(O)c(O)c2c(C(=O)c3ccccc3)coc12	-7.3*	-7.3
COc1ccccc1CN1CCC(CNS(=O)(=O)c2cc(-c3onc(C)c3C)ccc2OC)CC1	i	nt
O=C(C[n+]1ccc(/C=N/O)cc1)N(Cc1ccccc1)Cc1ccccc1	i	nt
SMILES	KCNQ2 block	KCNQ2 pot
Cc1ccc(-c2csc(NC(=S)NC(=O)c3ccco3)n2)cc1	i	11*
N#C/C(=C\c1cc(Cl)cc(Cl)c1O)C(=O)NC1CCCCC1	-5.7*	-5.7
COc1cccc(N2CCN(C(=O)c3cccn4c(=O)c5c(C)c(C)sc5nc34)CC2)c1	i	nt
Cc1ccc(C)c(NC(=O)Cc2coc3cc4c(cc23)CCC4)c1	i	0.76
Cc1ccc(NC(=O)/C(=C/c2cccc([N+](=O)[O-])c2)NC(=O)C2CCCCC2)cc1	i	0.49
COC1(OC)C(/C=C/c2ccc(C)cc2)C(C#N)(C#N)C1(OC)OC (centres undefined)	-7.5*	-7.5
N/C(=N\OC(=O)c1ccccc1Cl)c1ccccc1	i	nt
Cc1cc(NC(=O)c2cn(C3CCCCC3)c(=O)c3c2c2ccccc2n3C)no1	-5.8*	-5.8
CC(=O)CN1Cc2ccccc2/C1=N\C(=O)Nc1ccccc1	i	1
O=C(CCC(=O)c1cccs1)Nc1ncccc1O	i	0.2
O=C(COC(=O)c1ccc(O)cc1)Nc1ccccc1[N+](=O)[O-]	i	1.1
CO/C=C\C=C/c1nnn(-c2ccc(Cl)cc2)n1	-6.9*	-6.9
CC(C)N(C(=O)CSc1nc2ccccc2n1-c1ccccc1)C(C)C	-6*	-6
Cc1nnc(SCc2nc3sc4c(c3c(=O)[nH]2)CCCC4)[nH]c1=O	i	0.28
O=C(Nc1ccnc(-c2ccncc2)n1)c1ccc(Cl)cc1	i	nt
CCc1ccc(/C=C/C(=O)C2C(=O)c3ccccc3C2=O)cc1	i	3.5
Cc1ccc(C(OCC(O)CN2CCCCC2CO)c2ccccc2)cc1 (centres undefined)	i	0.03
CCN1C(=O)[C@@H]2[C@@H](c3ccc(-c4ccc(C(C)=O)cc4)c(OC)c3)N3CCCC[C@@]3(C(=O)OC)[C@@H]2C1=O	i	0.06
O=c1c2c3nc4ccccc4nc3n(/N=C/c3ccco3)c2ncn1CCC1=CCCCC1	-6.6*	-6.6
C=CCC1(CC=C)CCCN1Cc1nc(COc2ccccc2)no1	i	nt
O=C1CCC(=O)N1c1ccc(NC2CCN(Cc3ccccc3)CC2)c([N+](=O)[O-])c1	i	nt
CCOC(=O)c1n[nH]c2ccccc12	i	1.3
CCN(CC(=O)NC(C)C)C(=O)Cc1ccc(C)c(C)c1	i	1.9
O=C(COc1ccccc1)NCc1ccccc1	i	0.27
CCc1noc(C)c1C(=O)OCC(=O)NC(=O)c1ccccc1	i	0.37
SMILES	KCNQ2 block	KCNQ2 pot
COc1ccc(Nc2nnc(Cc3ccncc3)c3ccccc23)c(OC)c1	i	0.47
COc1ccc(CCNC/C=C/c2ccccc2)cc1	i	0.37
COc1ccc(Cn2ccnc2SCC(=O)Nc2ccccc2OC)cc1	-6.1*	-6.1
O=CN(c1ccccc1)c1ccc2ccccc2c1	i	nt
Cn1cnnc1SCC(=O)Nc1ccccc1Oc1ccccc1	i	nt
COc1cccc(OC)c1C(=O)Nc1ccc(C(=O)NCc2ccccc2)cc1	i	0.07
N#CCSc1nc2c(c(=O)n1Cc1ccco1)C1(CCCC1)Cc1ccccc1-2	i	nt
O=c1cc(-c2c(O)c3ccccc3n(Cc3ccccc3)c2=O)[nH][nH]1	-6.8*	-6.8
COC(=O)c1cccc(C#CC(NP(=O)(c2ccccc2)c2ccccc2)c2ccccc2)c1 (centres undefined)	-6.3*	-6.3
Cc1c(Cl)cccc1NC(=O)CNc1cccc(C(F)(F)F)c1	-6*	-6
Cc1cc(C)nc(NCC(O)COc2ccccc2C)n1 (centres undefined)	-5.9*	-5.9
Cc1cc(C)c(S(=O)(=O)c2cccc(Cl)c2)c(Cl)n1	i	nt
COc1cccc(NC(=O)NCCCCc2ccccc2)c1	i	2.6
CCOc1ccc(NC(=S)N2CCN(S(=O)(=O)c3ccc(OC)cc3)CC2)cc1	i	0.46
C=CCn1c(SCc2c(C)noc2C)nc2sc(C)c(C)c2c1=O	-6.5*	-6.5
Cc1cccc(NC(=O)c2cnn(-c3ccccc3)c2C)c1C	i	nt
